Reference: PubChem BioAssay AID2013 (Sanford-Burnham Center for Chemical Genomics, 2009)
About 370 (0.13%) of roughly 290,000 compounds were called active.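 How the source made its calls: active means spots per cell inhibited over 60%, with over 100 cells counted and total cytoplasm intensity under 500,000; inconclusive means wells with under 100 cells, flagged as likely toxic; inactive means the rest.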 The entries come from a sample that favours actives as a whole. Entries with a potency or affinity are not part of this list.

molecular target: G-protein coupled receptor 55 (Homo sapiens) (UniProt Q9Y2T6); assay: inhibition of LPI-stimulated GPR55 beta-arrestin translocation – imaging, U2OS, beta-arrestin-GFP, LPI agonist, primary screen (AID 2013); conditions: LPI antagonism, at 10 µM, hits give high values;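 further: U2OS cells stably carrying GPR55 and arrestin-GFP stimulated by 5 µM LPI near EC80; imaged beta-arrestin-GFP aggregate spots per cell after agonist stimulation; plate controls were LPI-stimulated DMSO wells for no effect and DMSO wells without LPI for full effect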
Sequence (Q9Y2T6 whole entry, looked up): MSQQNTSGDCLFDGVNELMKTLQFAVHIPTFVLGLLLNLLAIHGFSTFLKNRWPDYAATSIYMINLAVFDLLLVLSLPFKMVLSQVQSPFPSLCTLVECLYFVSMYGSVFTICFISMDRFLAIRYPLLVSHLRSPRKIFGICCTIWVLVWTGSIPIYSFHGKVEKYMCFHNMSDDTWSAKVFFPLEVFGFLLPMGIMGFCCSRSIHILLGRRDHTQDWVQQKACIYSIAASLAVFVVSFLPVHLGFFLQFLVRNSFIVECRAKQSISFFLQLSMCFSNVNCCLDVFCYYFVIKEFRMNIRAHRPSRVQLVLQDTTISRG

inhibition, active:
Cc1ccc2cccc(Oc3ncnc4scc(-c5ccccc5)c34)c2n1 77.9%
COc1ccc(NC(=O)/C(Cl)=C(/Cl)S(=O)(=O)Cc2ccccc2)cn1 93.7%

inhibition, inactive:
O=C(CC(=O)NCc1ccc(Cl)cc1)NCc1ccc(Cl)cc1 1.9%
CCN(C(=O)CC(C)C)c1nnc(Cn2nnc3ccccc32)s1 6.1%
Nc1nc(C23CC4CC(CC(C4)C2)C3)cs1 24.8%
Cc1cc(Nc2ccc(Cl)cc2)nc(NCc2ccccc2)n1 13.1%
COc1cccc(NC(=O)COC(=O)C2C3CC4OC(=O)C2C4C3)c1 (configuration not stated) 2.1%
CC(=O)Nc1ccc(S(=O)(=O)NC(CC(=O)NCCc2ccccc2)C(C)C)cc1 (configuration not stated) 12.5%
CC(=O)N(C1=C(O)c2ccccc2C(=O)C1=O)C1CCCCC1 -3.7%
CCOC(=O)c1c(N)sc(C(O)(C(F)(F)F)C(F)(F)F)c1-c1ccc(OC)cc1OC 22.9%
Cc1ccc(Cn2c(SCC(=O)Nc3cccc(C)n3)nc3c2c(=O)n(C)c(=O)n3C)cc1 4.3%
CCn1cc(CN2CCC(C(=O)Nc3ccc(Oc4ccccc4)nc3)CC2)cn1 17%
CCN1CCN(C(c2cccc(OC)c2OC)c2nnnn2Cc2ccco2)CC1 (configuration not stated) -6.5%
CC(C)N(C=O)C1(C(=O)NC2CCCCC2)CCCCC1 5.3%
CCSc1ccc(-c2nn(-c3ccccc3)cc2/C=C(/C#N)C(=O)NC)cc1 0.7%
CCC(=O)N1CCc2cc(Br)cc(S(=O)(=O)NCCN3CCCCC3CC)c21 (configuration not stated) 5.4%
O=C1CSC(c2ccc(Cl)cc2Cl)N1c1ccccn1 (configuration not stated) 22.4%
Cc1cccc(Nc2nc(NCc3ccco3)c3ccccc3n2)c1 -2.1%
COc1ccc(-c2cn[nH]c2-c2ccc(OCC(=O)NN)cc2O)cc1 -13.4%
COc1ccccc1-n1c(SCC(=O)Nc2cccc(C)c2)nc2c(c1=O)SCC2 0.7%
[N-]=[N+]=NC[C@H](c1ccccc1)N1CCN(Cc2ccccc2)CCC1=O 9.8%
O=C(NC(=S)Nc1ccccc1N1CCOCC1)c1ccccc1F 16.2%
COC(=O)C1=C(C)NC(=O)CC1c1cccc(Cl)c1Cl (configuration not stated) 10%
Nc1c(S(=O)(=O)O)cc(NC(=O)c2ccccc2)c2c1C(=O)c1ccccc1C2=O 0.8%
CCCCn1c(N)c(N(CC(C)C)C(=O)C2CCN(C(=O)c3ccc(F)cc3)CC2)c(=O)[nH]c1=O -8.6%
CCN(CC)S(=O)(=O)c1ccc(NCC2COc3ccccc3O2)c([N+](=O)[O-])c1 (configuration not stated) 8.6%
Cc1ccc(C(=O)C(C)OC(=O)c2ccccc2[N+](=O)[O-])cc1 (configuration not stated) 9.5%
